Measurements published in PubChem BioAssay AID1240 (Sanford-Burnham Center for Chemical Genomics, 2008).
About 800 (1.6%) of roughly 50,000 compounds showed an effect of 50% or more. The list comes from a sample in which strong results are over-represented; it also holds similar structures and randomly drawn compounds.

What follows are molecules tested against Bcl-2-like protein 10 (Homo sapiens) (UniProt Q9HD36) (assay: TR3 peptide-Bcl-B binding displacers, biochemical primary FP assay, phenotype converters (AID 1240;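 further: 0% = Bcl-B with tracer peptide and DMSO and 100% = tracer peptide lacking Bcl-B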)). Details: GST-Bcl-B / FITC-TR3 peptide fluorescence polarization; stronger effect = higher value; compound at 3.75 mg/L.
Sequence of Bcl-2-like protein 10 (Homo sapiens) (Q9HD36 whole entry, looked up): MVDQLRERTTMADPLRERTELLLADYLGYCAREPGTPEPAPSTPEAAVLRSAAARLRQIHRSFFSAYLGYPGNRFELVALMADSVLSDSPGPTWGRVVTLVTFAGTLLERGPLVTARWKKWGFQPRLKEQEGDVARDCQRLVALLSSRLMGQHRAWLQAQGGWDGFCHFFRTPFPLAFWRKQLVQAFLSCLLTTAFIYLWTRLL

Structure (SMILES) | displacement
CN(C)/C=C1\N=C(c2cccc(Br)c2)OC1=O | 0.8%
Cc1ccc(NC(=O)c2cnn(-c3ccccc3)c2NC(=O)c2ccccc2Cl)cc1C | 3.3%
Cc1ccc(OCC(=O)N2CCCc3ccccc32)c(C)c1 | 6%
Cc1c(C=O)c(=O)oc2c3c4c(cc12)CCCN4CCC3 | 148%
O=C(CN1C(=O)c2ccc([N+](=O)[O-])cc2C1=O)N1CCCCC1 | -9.1%
CC1=C(C(=O)Nc2ccc(Cl)cc2)C(c2ccc([N+](=O)[O-])cc2)NC(=O)N1 (stereo unspecified) | 124%
Cc1ccccc1N1C(=O)c2ccc(C(=O)O)cc2C1=O | -3.3%
COc1cc(/C=C2/SC(=S)N(C)C2=O)ccc1OCc1cccc2ccccc12 | 6.6%
Cc1cccc(-c2cc(NC(=O)c3ccc(Br)cc3)n[nH]2)c1 | 9.4%
COc1ccccc1N1C(=O)c2cccc3c(N4CCCC4)ccc(c23)C1=O | 102%
COc1ccc(Br)cc1C(=O)Nc1ccc(-c2nc3ncccc3o2)cc1 | 5.4%
COc1ccc(-c2cc(C(F)(F)F)n3nc(C(N)=O)c(Cl)c3n2)cc1OC | 33.4%
Cc1cc(NC(=O)CCN2C(=O)/C(=C/c3ccc(F)cc3)SC2=S)no1 | 19%
COc1cccc(OCCOc2cccc(/C=c3\sc4nc5ccccc5n4c3=O)c2)c1 | 4.4%
CC(=O)Nc1ccc(S(=O)(=O)N(Cc2ccccc2)C(C)C)cc1 | 130%
O=[N+]([O-])c1ccc(-c2ccc(/C=N/n3cnnc3)o2)cc1 | 139%
CCOC(=O)c1c(NC(=O)C(C)N2C(=O)c3ccccc3C2=O)sc2c1CCC(C)C2 (stereo unspecified) | 2.5%
COC(C)(C)c1cc(-c2cccc3ccccc23)nc(N)n1 | 0%
CCOC(=O)C1=C(O)/C(=C\c2ccc([N+](=O)[O-])cc2)N=C1C | 1.5%
COc1cccc(C2C(C(=O)Nc3ccccc3)=C(C)N=c3s/c(=C\c4ccc(O)cc4)c(=O)n32)c1 (stereo unspecified) | -6.7%
CCN1C(=O)/C(=C\c2ccc(O)c(OC)c2)SC1=S | -3.9%
O=C1S/C(=C\c2ccc(-c3ccc([N+](=O)[O-])cc3)o2)C(=O)N1c1ccccc1 | 70.2%
Cc1ccc(S(=O)(=O)Oc2cccc(/C=c3/sc4nc5ccccc5n4c3=O)c2)cc1 | -0.5%

Structure (SMILES) | displacement
Cc1cccc(C(=O)O/N=C(\N)c2ccncc2)c1 | 8.5%
CCc1ccccc1NC(=O)c1c(NC(=O)c2ccccc2Cl)sc2c1CCC2 | 61.2%
COc1ccccc1N=Cc1c(O)n(-c2ccccc2Cl)c(=O)[nH]c1=O | -6.6%
CCCOc1ccc(C=C2C(=O)N(C)C(=O)N(C)C2=O)cc1OC | 1.3%
O=C(Nc1ccc(N2CCOCC2)cc1)c1ccc(-c2ccc(Cl)cc2Cl)o1 | -4.5%
COc1ccc(C2=C/C(=C\c3ccc(OC(C)=O)c(OC)c3)C(=O)O2)cc1 | 39.4%
Cn1cc(/C=C/c2nc3ccccc3c(=O)n2Cc2ccccc2)c2ccccc21 | 136%
COc1ccc(N=C2NC(=O)/C(=C/c3ccc(Cl)cc3)S2)cc1 | 10.7%
CCOC(=O)c1ccc(-n2c(C)cc(C=C3C(=O)c4ccccc4C3=O)c2C)cc1 | 11.9%
CC(=O)Oc1cc2ccccc2cc1O | 3.9%
COc1cc(/C=C/C(=O)c2ccc(C)cc2)cc(OC)c1OC | 1.6%
COc1cccc(/C=C2/SC(=S)N(CCC(=O)Nc3c(C)n(C)n(-c4ccccc4)c3=O)C2=O)c1 | 7.7%
CC(=O)c1cc2c(N)c(C(=O)c3ccc(Br)cc3)sc2nc1C | 10.1%
COC(=O)C1=C(C)N=c2s/c(=C\c3ccc(Cl)cc3)c(=O)n2C1c1ccc(OC)c(OC)c1 (stereo unspecified) | 9.9%
COC1C(C)=C(c2ccccc2F)C(=O)N1Cc1ccccc1 (stereo unspecified) | 14.3%
Cc1noc2c1/C(=N\O)CC(c1ccccc1)C2 (stereo unspecified) | 2.6%
CCOc1ccc(N2C(=O)CC(SC(=NC)Nc3ccc4c(c3)OCO4)C2=O)cc1 (stereo unspecified) | -6.7%
Cc1cc(C)nc(NS(=O)(=O)c2ccc(NC(=S)NC(=O)c3ccc(Br)cc3)cc2)n1 | 2.6%
Cc1nc(C)c(/C(O)=C/c2nc3ccc([N+](=O)[O-])cc3oc2=O)s1 | -12%
COc1cccc(C2C(C(=O)Nc3ccccc3)=C(C)N=c3s/c(=C\c4ccncc4)c(=O)n32)c1 (stereo unspecified) | 9.6%
O=[N+]([O-])c1cc(C(F)(F)F)ccc1N/N=C/c1ccc(F)cc1 | 6.3%
Nc1c(C(=O)C2CC2)sc2nc(-c3cccs3)cc(C(F)(F)F)c12 | 52.1%
CCOc1cc(/C=C2\SC(=S)N(CCOC)C2=O)ccc1O | 89.2%

Structure (SMILES) | displacement
COc1ccc(NC(=O)Nc2ccccc2C(F)(F)F)cc1 | 8.4%
COc1cc(/C=C2/C(=O)NC(=O)N(c3ccccc3)C2=O)ccc1OCC(=O)O | 6.2%
OC(CNCc1ccccc1)(c1ccccc1)c1ccc(Cl)cc1 (stereo unspecified) | -9.4%
NC(=O)c1ccc(NC(=O)C2CCCC2)cc1 | -4%
COc1ccc(/C=C2/N=C(c3ccc(Br)cc3)OC2=O)cc1 | 99.4%
Nc1ccc2[nH]nc3c2c1C(=O)c1ccccc1-3 | 104%
Cc1sccc1/C=N/NC(=O)C1CC1 | 3%
Cc1ccc(-c2ccccc2)n1-c1ccc(O)c(C(=O)O)c1 | 20.4%
COc1ccc(NC(=O)C2=C(C)NC(=O)NC2c2cccc(Cl)c2)cc1 (stereo unspecified) | 83.7%
O=c1c2ccccc2nc(/C=C/c2cccc([N+](=O)[O-])c2)n1Cc1ccccc1 | 12.9%
CCOc1ccc(/C=c2\sc3nc4ccccc4n3c2=O)cc1Cl | 19.1%
CCCCOc1ccc(/C=C2\SC(=S)N(CCC(=O)OC)C2=O)cc1OC | 54.1%
Cc1ccc(/C=C/C(=O)Nc2cccc([N+](=O)[O-])c2)o1 | 10.1%
Cc1cc(/C=C2/SC(=O)NC2=O)c(C)n1-c1cccnc1 | 0.8%
COc1cccc(-n2c(O)c(/C=C3\C=c4ccccc4=N3)c(=O)[nH]c2=O)c1 | -0.4%
CCc1ccc(-c2nc3cc(NC(=O)c4ccccc4OC)ccc3o2)cc1 | 8.5%
O=C(Nc1ccc(Cl)c(Cl)c1)C(c1ccccc1)c1ccccc1 | 15.4%
COc1ccc(OC)c(/C=C2\NC(=S)N(c3ccccc3)C2=O)c1 | 62.3%
CCOC(=O)C1=C(N)Oc2ccc3ccccc3c2C1c1ccc(Cl)cc1 (stereo unspecified) | -10.4%
Cc1ccc(-n2cc(/C=c3\sc4nc5cc(C)c(C)cc5n4c3=O)cn2)cc1C | -8.9%
CCOC(=O)c1nc(NC(=O)/C=C/c2ccco2)sc1C | 73.7%
COc1ccc(C2Nc3ccccc3NC3=C2C(=O)CC(c2ccccc2)C3)c(OC)c1 (stereo unspecified) | 5.9%
C=CCc1ccccc1OCCn1cc(C=C2C(=O)NC(=S)NC2=O)c2ccccc21 | 53.6%

Structure (SMILES) | displacement
O=C(Nc1cccc(NC(=O)c2ccc(Cl)cc2Cl)c1)c1ccc(-c2ccc([N+](=O)[O-])cc2)o1 | 106%
O=C1C2ON(c3ccccc3)C(c3ccco3)C2C(=O)N1c1ccc(N2CCOCC2)cc1 (stereo unspecified) | 2.3%
Cc1ccsc1/C=C1\SC(=S)N(c2c(C)n(C)n(-c3ccccc3)c2=O)C1=O | 6.6%
COC(=O)C1=C(C)N(Cc2ccccc2)C(=O)/C1=C\c1cccc([N+](=O)[O-])c1 | 2.4%
CCOc1ccc(N(CC(=O)N2CCOCC2)S(=O)(=O)c2ccc(SC)cc2)cc1 | -1.3%
O=c1n(Cc2ccccc2Cl)c2cc(N3CCOCC3)c([N+](=O)[O-])cc2n1Cc1ccccc1Cl | -9.7%
COC(=O)c1cc(-c2ccc(OC)cc2)nc2ccc(Br)cc12 | -4.1%
O=C(c1ccccc1Cl)N1CCN(c2nc(-c3ccccc3)c3cc(Br)ccc3n2)CC1 | -5.8%
CCC1=NN2C(=N)/C(=C/c3cccc(OCc4ccccc4F)c3)C(=O)N=C2S1 | 6.1%
Cc1ccc(CN2CCN(/N=C\c3cc(Br)ccc3O)CC2)cc1 | -6%
CC(=O)NC(NC(C)=O)c1ccc(F)cc1 | -2.4%
O=C1c2ccc([N+](=O)[O-])cc2C(=O)C1c1ccc2ccccc2n1 (stereo unspecified) | 7.6%
CC(=O)N1c2ccccc2NC2=C(C(=O)CC(c3ccccc3)C2)C1c1ccccc1Cl (stereo unspecified) | -12%
CCOC(=O)C(C)Oc1ccc2c(C)c(CC)c(=O)oc2c1 (stereo unspecified) | -3.1%
Cc1ccc(N2C(=O)NC(=O)/C(=C/c3ccc(C)c([N+](=O)[O-])c3)C2=O)cc1 | -16.7%
N/C(=N/N=C/c1ccc2c(c1)OCO2)c1ccccn1 | -7.7%
Cc1cc(/C=C2\C(=O)NC(=O)N(C)C2=O)c(C)n1-c1ccc(N(C)C)cc1 | 124%
COc1ccc(C2C(C(=O)OC(C)C)=C(C)N=c3s/c(=C\c4cc(OC)ccc4OC)c(=O)n32)cc1 (stereo unspecified) | 6.4%
N#C/C(=C(/O)C(c1ccccc1)c1ccccc1)c1nc2ccccc2s1 | -3.6%
CCCC(=O)NC(c1ccco1)c1c(O)ccc2ccccc12 (stereo unspecified) | 6.6%
CCOC(=O)C(=O)Nc1nc(C23CC4CC(CC(C4)C2)C3)cs1 | 3.2%
Cc1cccc(C(=O)NNC2=CC(=O)CC(C)(C)C2)c1O | 37.5%
Cc1cc(C)c2c(N)c(C(=O)c3ccc(Br)cc3)sc2n1 | -7.3%

Structure (SMILES) | displacement
COc1ccc2c(c1OC)C(=O)N(c1cccc(Cl)c1)C2=O | -23.7%
O=C(N/N=C/c1ccc(O)c(O)c1)c1cccc(F)c1 | -6.6%
CC(=O)NCCN=Cc1c(O)[nH]c2ccccc12 | 14%
COc1cc(OC)c(OC)cc1/C=C/c1cc(C(F)(F)F)[nH]c(=O)n1 | 7.5%
CN1C(=O)NC(=O)/C(=C\c2ccc(Cl)cc2Cl)C1=O | 3.8%
COc1ccc(N2C(=O)/C(=C/c3cn(Cc4ccccc4)c4ccccc34)C(=O)NC2=S)cc1 | 25%
COc1ccccc1C(=O)Nc1ccc2oc(-c3cccc(C)c3)nc2c1 | 1.6%
O=C(CN(c1ccc(Br)cc1)S(=O)(=O)c1ccccc1)NC1CC2CCC1C2 (stereo unspecified) | -0.2%
O=C(/C=C/c1ccc(-c2ccccc2[N+](=O)[O-])o1)Nc1ccc(NC(=O)c2ccco2)cc1 | -0.2%
CN1CCN(Cc2c(O)ccc3c4c(c(=O)oc23)CCC4)CC1 | -0.5%
Cc1ccc(C(=O)O)cc1N1C(=O)c2ccc(C(=O)O)cc2C1=O | 6.5%
O=C(O)c1c(F)c(F)c(F)c(F)c1-c1ccc(Cl)cc1 | 11.8%
COc1ccc(-c2ccc(/C=C/C(=O)c3ccc(C)cc3)o2)cc1 | 91.1%
Cc1onc(-c2ccccc2Cl)c1C(=O)Nc1sc(C)c(C)c1C(=O)OC(C)C | -6.3%
Cc1ccc2nc(-c3ccc(O)cc3)sc2c1 | 12.7%
CC(C(=O)NN)C1=NC(C)(C)Cc2ccccc21 (stereo unspecified) | -17.7%
COc1ccc(C(=O)NNC2=Nc3cccc4cccc2c34)cc1 | -17.1%
COc1cc(/C=c2\sc3nc4ccccc4n3c2=O)cc(Cl)c1OCCOc1ccc(Br)cc1 | -2.9%
O=C1/C(=C/c2cccc3ccccc23)SC(=S)N1Cc1ccco1 | 79.2%
